Compounds without any hit were thinned out: in the full panel of roughly 83,000, 20% have a hit.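 Values shown are percent growth following 48 h exposure of cells in 96-well plates to a single concentration of compound; below 10 was considered active.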 Values without a mark were called inactive. Calls of active or inactive are those of the source.

This assay has as its system MDA-MB-468 breast. In words: NCI-60 one-dose screen, 48 h (100 = growth as untreated, 0 = no growth, -100 = all killed). To be noted: 10 µM unless noted.
`COC1C(O)CC(OC2CC(OC3CC(O[C@@H]4C(=O)c5c(cc6cc(OC7CC(OC8CC(O)C(O)C(C)O8)C(O)C(C)O7)c(C)c(O)c6c5O)CC4[C@H](OC)[C@@H](O)C(C)=O)OC(C)C3O)OC(C)C2O)OC1C` (some centres undefined): the growth was -40.1% (active).

Regarding `COc1ccc(-c2cc(-c3cn(-c4cccc(Cl)c4)nc3-c3ccc(OC)cc3)on2)cc1`, the growth was 88.9%.

As for `COc1cc2c(=O)n(CCN(C)C)c3c4cc5c(cc4ccc3c2cc1OC)OCO5`, the growth is -66.8% (active).

As to `CCOC(=O)c1cc(/C(=N\O)c2cc(OC)c(OC)c(OC)c2)n2cc(C)cc(C)c12`, the growth is 15.8%.

With `CCN(CC)c1ccc(Nc2ccc(CC(=O)c3ccccc3)cc2)cc1`, the growth was 85.2%.

As for `NC1=C(c2nn[nH]n2)C(c2ccccc2Cl)c2ccc3ccccc3c2O1` (centres undefined), the growth was 55.3%.

On to `O=C(Nc1ncc(Cc2cc(Cl)ccc2Cl)s1)c1cccs1`, for which the growth was 18%.

With `C=C(C)[C@@H]1CC[C@]2(C(=O)N3CCN(C)CC3)CC[C@]3(C)[C@H](CC[C@@H]4[C@@]5(C)CC[C@H](OC(=O)c6ccccc6C(=O)O)C(C)(C)[C@@H]5CC[C@]43C)[C@@H]12`, the growth was 107%.

In the case of `O=C1NN(C(=O)c2ccc(Cl)cc2)C(c2ccccc2)=N/C1=C\c1cn(-c2ccccc2)nc1-c1ccccc1`, the growth is 81.9%.

As to `Cc1cnc(-c2ccc(-c3ccc(NC(=O)Nc4c(F)cc(F)cc4F)cc3F)c3c2C(=O)NC3)[nH]1`, the growth was 39.6%.

For the compound `COc1ccccc1/C=C/C=N/NC1=NC2C(S1)N(C)C(=O)N2C` (centres undefined), the growth is -5.34% (active).

Turning to `O=C(CSc1nc2ccccc2[nH]1)c1ccc(N2CCOCC2)cc1`, the growth is 87.6%.

Regarding `COc1cccc(C2CC(=O)Nc3cc4c(cc32)OCO4)c1OC` (centres undefined), the growth was 73.2%.

For `COc1ccc(-c2cc(-c3ccc(Cl)cc3)nc(SCCCC(=O)NO)n2)cc1OC`, the growth is -55.5% (active).

Consider `Cc1[nH]c(C(=O)Nc2ccc(C(N)=O)cc2N2CCOC(C)C2)c(Cl)c1Cl` (centres undefined), for which the growth was 102%.

Consider `Cc1ccc(-c2cc(-c3cccc(Nc4ccnc5cc(Cl)ccc45)c3)nc3nc(N)[nH]c(=O)c23)cc1`, for which the growth is 28%.

On to `NC(=NCc1ccccc1)C(N=Nc1ccccc1)C(=O)NCc1ccccc1` (centres undefined), for which the growth was 55.3%.

Consider `O=C1c2ccc3c4c5ccc(c24)C(=O)N1CCCOCCCCOCCCNCc1ccc(cc1)CNCCCOCCCCOCCCN(C3=O)C5=O`, for which the growth is -81.4% (active).

Consider `C#Cc1ccccc1NC(=O)c1sc2nc3c(cc2c1N)CCCCCC3`, for which the growth was 73.5%.

With `O=C1OC2(c3ccccc31)c1ccccc1-c1ccccc12`, the growth is 40.2%.

On to `Nc1ccccc1SC(CC(=O)c1ccccc1)c1c(Cl)cccc1Cl` (centres undefined), for which the growth was 64.7%.

For `Cn1ccc2c3c(ccc21)CC3=O`, the growth was 106%.

With `CCc1nn2c(-c3cc(OC)c(OC)c(OC)c3)c(-c3cc(OC)c(OC)c(OC)c3)nc2s1`, the growth is 49.3%.

For the compound `Cc1ccccc1Nc1nc(SC(C)C)nc(-c2ccccc2)c1C#N`, the growth was 74.8%.

For `Cc1sc2nc(N3CCCCC3)[nH]c(=O)c2c1C`, the growth was 96.6%.

For `CCCCCCCCCCCC(=O)OC(C)C(=O)NCCCC` (centres undefined), the growth was 105%.

Turning to `O=C1/C(=C/c2ccccc2[N+](=O)[O-])Oc2ccc(O)c(O)c21`, the growth was 37.5%.

As to `BrCCCOc1ccc(Oc2ccc(OCCCBr)cc2)cc1`, the growth is 97.5%.

`CC(=O)N1CC(=O)NC1=S`: the growth is 95.9%.

As to `CSc1ccc(SC2c3ccc(C)cc3Oc3nc(N)c(C#N)c(N)c32)cc1` (centres undefined), the growth is -75.8% (active).

As to `CCCN(CCC)CCCNC(=O)c1cc2c(-c3ccc(OC)c(OC)c3)nn(C)c2s1`, the growth was 39%.

As for `CCOC(=O)c1c(NC(=O)c2cccc(C(F)(F)F)c2)sc2c1CCC(=O)C2`, the growth was -9.5% (active).

`CCCCCCCCSC1=CC(=O)C(OC)=C(OC)C1=O`: the growth was -75% (active).

As to `CON1C(=O)CC[C@]2(C)[C@H]3CC[C@@H]4C([C@@]5(C)CCC(=O)O5)CC[C@@]4(C)[C@]3(C)CC[C@H]2C1(C)C` (some centres undefined), the growth is 94.4%.

In the case of `CC(C)C/C=C/C=C/C(=O)N[C@@H](CC(N)=O)C(=O)N[C@@H]1C(=O)N[C@H](c2ccc(O)cc2)C(=O)N[C@H](CCCN)C(=O)N[C@H]([C@@H](C)O)C(=O)N[C@H](c2ccc(O)cc2)C(=O)N[C@H](c2ccc(O)cc2)C(=O)N[C@H]([C@H](C)O)C(=O)N[C@H](Cc2ccccc2)C(=O)N[C@H](CCCN)C(=O)N[C@H](c2ccc(O[C@H]3O[C@@H](CO)[C@@H](O)[C@@H](O)[C@H]3O[C@@H]3O[C@H](CO)[C@H](O)[C@H](O)[C@@H]3O)cc2)C(=O)N[C@H]([C@H](C)O)C(=O)N[C@H](c2ccc(O)cc2)C(=O)NCC(=O)N[C@H](CC(C)C)C(=O)N[C@H](C)C(=O)N[C@H](c2ccc(O)c(Cl)c2)C(=O)O[C@@H]1C(N)=O`, the growth was 66.7%.

As to `COC(=O)/C(CCC=C(C)C)=C1\[C@@H](OC(C)=O)C[C@@]2(C)[C@H]1CC(=O)[C@H]1[C@@]3(C)CC[C@H](NCc4ccccc4)[C@@H](C)[C@@H]3CC[C@@]12C`, the growth was 87.2%.

As to `C=C1C(=O)O[C@H]2[C@H]1CC/C(COC(=O)c1ccc(C#N)cc1)=C\CC[C@@]1(C)O[C@@H]21`, the growth was -17.2% (active).

As for `C=C1C(=O)O[C@H]2[C@H]1CC/C(CNC(=O)/C=C/c1cccc(OC)c1)=C\CC[C@@]1(C)O[C@@H]21`, the growth is -36.5% (active).

For `Cc1ccc(NC(=O)c2ccc(Nc3ncnc4c3cnn4-c3cccc(F)c3)cc2)cc1`, the growth is 96.6%.

The values above are taken from PubChem BioAssay (NCI).
